Sampled rows, rich in hits. Any-hit rate of the full collection: about 2.4%.
TGFb SMAD3 inh: inhibitors of TGF-b signaling; 410,000 tested, 1.2% active; AID 588855; Potency, µM (titrated, usually from 46.1 µM), hits mostly inhibitors; HepG2 CAGA-GFP TGF-b/SMAD3 reporter, GFP fluorescence, 18 h; TGF-beta stimulated, 500 pg/mL final; further: nearly all actives have a fitted effect of over 65% in size
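Cell-based qHTS in HEPG2 carrying a CAGA-GFP Smad reporter; compounds added before 500 pg/mL final TGF-beta, 18 h incubation at 37 degrees C, GFP fluorescence quantified per cell by imaging cytometry.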
ATXN2 expr inh: ATXN2 expression inhibition. HEK-293 ATXN2-luciferase reporter, luminescence, 24 h. Potency, µM (top dose mostly 57 µM), hits mostly inhibitors. 360,000 tested, 0.72% active; further: nearly all actives have a fitted effect of over 55% in size
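ATXN2-luciferase reporter cells (luciferase flanked by upstream and downstream ATXN2 gene portions) were treated 24 h at 37 °C with compounds at up to 57 uM. SteadyGlo luminescence gave expression; GF-AFC fluorescence gave viability.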
Anesthetic bind: candidate novel general anesthetic via apoferritin binding; apoferritin/1-aminoanthracene competitive binding, fluorescence; Potency, µM (titrated, usually from 77.5 µM), usual class: inhibitors; 350,000 tested, 0.074% active; AID 485281; further: nearly all actives have a fitted effect of over 20% in size
Target sequence (P02791 2-175 limits assumed): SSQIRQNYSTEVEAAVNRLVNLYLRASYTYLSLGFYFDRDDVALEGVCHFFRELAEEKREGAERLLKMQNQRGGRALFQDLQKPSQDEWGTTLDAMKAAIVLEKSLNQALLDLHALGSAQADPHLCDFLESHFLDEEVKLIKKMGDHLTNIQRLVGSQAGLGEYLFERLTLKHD
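Horse-spleen apoferritin (10 uM) in 50% saturated 1-aminoanthracene in PBS was incubated 10 min at room temperature with compound. Fluorescence (ex 380, em 535 nm) was normalized to free and bound 1-AMA, with concentration-response fitted by a four-parameter Hill equation.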
ATXN viability: viability counter-screen for ATXN expression inhibitors. S2 cells (HEK-293 line with an ATXN2-luciferase reporter) viability, CellTiter-Fluor protease fluorescence, 24 h. Potency, µM (highest dose often 56.7 µM), hits mostly cytotoxic. 400,000 tested, 0.49% active. AID 651635; further: nearly all actives have a fitted effect of over 40% in size
HepG2 tox: counter-screen for TGF-b inhibitors: cytotoxicity in HepG2 cells; HepG2 CAGA-GFP viability, ATP luminescence, 18 h; Potency, µM (top dose mostly 46.1 µM), most hits filed as cytotoxic; 410,000 tested, 0.76% active; AID 588856
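HepG2 CAGA-GFP cells (1000/well, DMEM with 1% FBS) received compound, then TGF-beta at 500 pg/mL final, and were incubated 18 hours at 37 degrees C. Viability was read by CellTiter-Glo luminescence. Media-only wells were set as complete cell-killing and DMSO as no toxicity.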
Hits are given with their value; – = inactive; ? = inconclusive; · = no result given; ! = not active in a repeat; [ ] = dose if it differs, or a comment. The call rests on the fitted dose curve; in most records, active means well fitted curve in the direction sought with a large enough effect; inconclusive means small, poorly fitted or top-dose-only effect, or another doubt; inactive means no such curve, though single readings can be large; an effect the other way counts as inactive or inconclusive.

SMILES | TGFb SMAD3 inh | ATXN2 expr inh | Anesthetic bind | ATXN viability | HepG2 tox
Cc1occc1C(=O)N/N=C/c1ccc2c(c1)OCO2 | – | ? | – | – | 11.2µM
COc1cc(CNC2CCCC2)cc(Cl)c1OCc1ccccc1F | ? | 20µM | ? | · | 11µM
CCN(CC)C(=O)C1=C(C)N(Cc2ccc(C(C)(C)C)cc2)C(=O)C(CC(=O)NCC2CCCCC2)C1 (stereo not drawn) | ? | ? | · | 28.2µM | –
NC(=O)C1CCN(C2=C(Cl)C(=O)c3ccccc3C2=O)CC1 | ? | ? | – | ? | 7.1µM
O=C(OCc1cn([C@@H]2CN(CC3CCCCC3)[C@@H](c3ccc(Cl)cc3)C[C@H]2O)nn1)c1ccccc1 | – | – | · | – | –
OC[C@H]1OC(O)C[C@@H](O)[C@H]1O (stereo partly drawn) | · | – | · | · | ·
CS(=O)(=O)c1nc(-c2ccccc2)cc(C(F)(F)F)n1 | ? | ? | – | · | 13µM
O=C(Nc1ccc(Cc2ccncc2)cc1)c1ccc([N+](=O)[O-])o1 | 16µM | – | – | – | –
OC1c2cc(Br)ccc2N=C2CCCN21 (stereo not drawn) | ? | · | – | 16µM | –
CC(=O)O[C@]1(C(C)=O)CC[C@H]2[C@@H]3C=C(Cl)C4=CC(=O)[C@@H]5C[C@H]5[C@]4(C)[C@@H]3CC[C@@]21C | · | – | · | · | ·
O=C(/C=C/c1ccccc1)NC(NC(=S)Nc1cc(Cl)ccc1Cl)C(Cl)(Cl)Cl (stereo not drawn) | 2.2µM | ? | – | ? | –
CCSc1nc2ccccc2n1C(=O)/C=C/c1ccc(OC)c(OC)c1 | ? | 7.9µM | – | 8.9µM | –
COc1cccc(/C=C2/Sc3ccc(C(=O)NCCN4CCCCCC4)cc3NC2=O)c1 | 10µM | · | – | ? | 16µM
CC(C)CNC(=O)CCSc1nc(-c2ccc3c(c2)OCO3)cc(C(F)(F)F)n1 | – | – | – | – | –
O=S1(=O)N[C@H](Cc2ccccc2)COc2cccc(N3CCN(Cc4ccccc4F)CC3)c21 | · | ? | · | 18µM | ·
C[C@@H]1[C@H](c2ccccc2)OCCS(=O)(=O)N1Cc1cccc(C(F)(F)F)c1 | ? | · | · | · | –
CS(=O)(=O)N(CC(=O)Nc1ccc(CC#N)cc1)c1ccc(C23CC4CC(CC(C4)C2)C3)cc1 | 7.1µM | – | – | ? | –
CC(C)CC1C(=O)N(Cc2cn(Cc3ccco3)nn2)CCS(=O)(=O)N1Cc1ccc(-c2ccc(Cl)cc2)cc1 (stereo not drawn) | ? | ? | · | ? | –
O=C(O)c1ccc(NC(=O)c2ccc(Br)c(S(=O)(=O)N3CCCC3)c2)cc1 | – | – | – | – | –
O=C(Nc1ccc(N2CCOCC2)cc1)c1cn2ccccc2n1 | – | 11µM | – | – | –
COc1ccc(Cn2c(SCc3ccc(C(=O)NC4CCCCC4)cc3)nc3ccncc32)cc1 | 13µM | ? | – | – | –
O=C(Nc1ccc(OC(F)F)cc1)c1nc(S(=O)(=O)Cc2ccccc2F)ncc1Cl | 13µM | · | · | · | 11µM
COc1ccc(Cl)cc1S(=O)(=O)N1CCN(C(=O)c2cc(-c3ccc(Br)cc3)n[nH]2)CC1 | 8.9µM | · | – | · | –
CC(=O)C1(O)Cc2c(O)c3c(c(O)c2C(OC2CC(N)C(O)C(C)O2)C1)C(=O)c1c(O)cccc1C3=O (stereo not drawn) | 1.6µM | · | · | · | –
O=C(Nc1cc(Cl)cc(Cl)c1)c1ccc(F)c(S(=O)(=O)NCc2ccccc2Cl)c1 | ? | · | – | · | –
SMILES | TGFb SMAD3 inh | ATXN2 expr inh | Anesthetic bind | ATXN viability | HepG2 tox
O=S(=O)(NCC(c1cccs1)S(=O)(=O)c1ccccc1)c1ccc(F)c(C(F)(F)F)c1 (stereo not drawn) | ? | · | – | · | –
Cc1ccc(C(=O)N2C(=S)C(c3ccc(F)cc3)=NC23CCN(C)CC3)cc1 | ? | 22µM | – | 25µM | –
CN1CCN(c2cccc3c2S(=O)(=O)N[C@H](Cc2ccccc2)CO3)CC1 | · | – | · | – | ·
O=C1CC(C(F)(F)C(F)(F)C(F)(F)C(F)F)=Nc2ccccc2N1 | – | – | 50µM | – | –
Cc1[nH]c2c(F)cccc2c1CC(=O)NCCN1Cc2ccccc2OC(C)C1 (stereo not drawn) | · | · | · | – | ·
CC1(C)OC(C(O)(c2cc(F)c(F)c(F)c2)c2cc(F)c(F)c(F)c2)C(C(O)(c2cc(F)c(F)c(F)c2)c2cc(F)c(F)c(F)c2)O1 (stereo not drawn) | · | · | –[15.3 µM] | · | ·
COc1cc2ncnc(Nc3cccc(Br)c3)c2cc1OC | · | – | · | · | ·
C=C1C=C(C(F)F)n2ncc(C(=O)N3CCCCC3)c2N1 | – | · | · | · | –
COC(=O)C1=C(C)N(Cc2ccccc2)C(=NCCc2ccccn2)N[C@H]1c1cccc(C(F)(F)F)c1 | ? | 35µM | ? | ? | –
O=C(N/N=C1/C[C@@H](O)[C@@H](O)[C@@H]2[C@@H]3C(=O)N(Cc4ccccc4)C(=O)[C@H]3CC[C@H]12)OCc1ccccc1 | · | · | –[15.3 µM] | · | ·
COc1ccc(/C=C2/SC(=S)N(Cc3ccccc3)C2=O)cc1O | ? | – | – | – | –
CCn1c(Oc2ccc(F)cc2F)nc2c1c(=O)n(C)c(=O)n2C | – | – | – | – | –
CC(=O)Nc1ccc(-c2ccnc3c2CC(C)(C(=O)NCc2cccc(Cl)c2)O3)cc1 (stereo not drawn) | – | – | · | – | –
CC1(C)CCC(c2ccc(Cl)cc2)=C(CN2CCN(c3ccc(C(=O)NS(=O)(=O)c4ccc(N[C@H](CCN5CCOCC5)CSc5ccccc5)c(S(=O)(=O)C(F)(F)F)c4)cc3)CC2)C1 | ? | ? | · | · | 5.6µM
CC(C)(C)C1CCC(CN2C(Nc3ccccc3)=NC[C@@H]2Cc2ccccc2)CC1 (stereo partly drawn) | ? | ? | · | · | 13µM
O=C(CSc1nc(-c2ccccc2)cn1-c1ccccc1F)Nc1ccc(F)cc1 | 14µM | – | – | ? | –
C1=Nc2ccccc2/C1=C/c1ccccc1 | – | · | · | · | –
C=CCc1ccc(OCCOc2cccc3ccc(C)nc23)c(OC)c1 | – | – | ? | – | –
Cc1ccc(Cc2c(C3CCCCC3)nc3c4ccccc4ccn23)cc1 | – | – | · | – | –
O=C(O)c1ccc(-c2cccc([N+](=O)[O-])c2)o1 | – | – | – | – | –
CN(C)CC1CCn2c(c(C3=C(c4cn(C)c5ccccc45)C(=O)NC3=O)c3ccccc32)C1 (stereo not drawn) | · | · | – | · | ·
CCCCCC=CCC=CCCCCCCCC(=O)OCC | · | – | · | – | ·
Cc1ccccc1C(=O)c1cccn1CC(=O)NCCN1CCN(c2cccc(C)c2C)CC1 | ? | ? | ? | ? | 13µM
Cc1ccsc1C(=O)N/N=C/c1ccc2c(c1)OCO2 | – | – | – | – | 5.62µM
COc1cccc(CC2(CO)CCCN(Cc3[nH]c4ccc(C)cc4c3C)C2)c1 (stereo not drawn) | ? | 25µM | ? | ? | –
CCCCCCn1c(=O)c(-c2ccccc2)c(O)c2ccccc21 | – | – | – | – | –
CCOC(=O)c1c(NC(=O)CN2CCN(S(=O)(=O)c3cc(Cl)ccc3Cl)CC2)sc(C(=O)N(C)C)c1C | 10µM | – | · | ? | –
O=C(N/N=C\c1cc(Cl)ccc1O)c1ccc(S(=O)(=O)N2CCCCC2)cc1 | – | 2.5µM | – | – | –

Compound activity from PubChem BioAssay.
